Assay [1] in a line: qHTS of pediatric cancer cell lines to identify multiple opportunities for drug repurposing: Primary screen for LAN-5 cells (AID 1347100). Put shortly:
(§1)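 Cells (500-1,000/well) rested 5 h, then received compounds for 48 h; metabolically active cells were measured by CellTiter-Glo luminescence. Final concentrations spanned up to 46 µM (MIPE, 11-point) or 0.59 nM-46 µM (NPC, 8-point) in primary screens, 11-point in follow-ups.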
For orientation: In qHTS, concentration-response curves come from the screen itself.

Assay [2] is described as follows: qHTS of pediatric cancer cell lines to identify multiple opportunities for drug repurposing: Primary screen for BT-12 cells (AID 1347101). Note: nearly all actives have a fitted effect of over 25% in size. The procedure, abridged: as §1
Assay [3] in a line: qHTS of pediatric cancer cell lines to identify multiple opportunities for drug repurposing: Primary screen for Rh18 cells (AID 1347102). Note: nearly all actives have a fitted effect of over 65% in size. The procedure, abridged:
as §1

Assay [4] is described as follows: qHTS of pediatric cancer cell lines to identify multiple opportunities for drug repurposing: Primary screen for OHS-50 cells (AID 1347103). Note: nearly all actives have a fitted effect of over 40% in size. Note: potency is the fitted concentration of half-maximal effect. The procedure, abridged: as §1
A short description of assay [5]: qHTS of pediatric cancer cell lines to identify multiple opportunities for drug repurposing: Primary screen for RD cells (AID 1347104). Note: nearly all actives have a fitted effect of over 55% in size. Put shortly:
(§2)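 Plated cells (500-1,000 per well, growth media) were allowed to settle for 5 hours, treated with compound dilutions for 48 hours, then lysed with CellTiter-Glo for 15 min at room temperature before luminescence reading.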

Assay [6] can be described thus: qHTS of pediatric cancer cell lines to identify multiple opportunities for drug repurposing: Primary screen for MG 63 (6-TG R) cells (AID 1347105). Note: nearly all actives have a fitted effect of over 50% in size. Put shortly:
as §2

Assay [7] is described as follows: qHTS of pediatric cancer cell lines to identify multiple opportunities for drug repurposing: Primary screen for control Hh wild type fibroblast cells (AID 1347106).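 Note: series mostly up to about 46 µM; a drop in luminescence marks cytotoxicity and a rise apparent proliferation; nearly all actives have a fitted effect of over 55% in size.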 The procedure, abridged:
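Viability after 48 h compound treatment at 37C, 500-1,000 cells/well, read as ATP luminescence with CellTiter-Glo. Primary screens used 11-point (MIPE, 0.78 nM-46 µM) or 8-point (NPC, 0.59 nM-46 µM) final concentrations; follow-up screens used 11-point dilutions.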

A short description of assay [8]: qHTS of pediatric cancer cell lines to identify multiple opportunities for drug repurposing: Primary screen for Rh30 cells (AID 1347107). Note: series mostly up to about 46 µM; nearly all actives have a fitted effect of over 75% in size. The procedure, abridged:
as §1

The nature of assay [9]: qHTS of pediatric cancer cell lines to identify multiple opportunities for drug repurposing: Confirmatory screen for NB1643 cells (AID 1347109). Note: nearly all actives have a fitted effect of over 45% in size. Put shortly: as §1
A short description of assay [10]: qHTS of pediatric cancer cell lines to identify multiple opportunities for drug repurposing: Confirmatory screen for A673 cells (AID 1347110).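 Note: cells exposed to compound for 48 h before the viability read; nearly all actives have a fitted effect of over 65% in size.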 Note: potency is the fitted concentration of half-maximal effect. Put shortly:
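Cells plated at 500-1,000/well were treated five hours later with multi-point dilutions up to 46 µM final. After two days, CellTiter-Glo was added and luminescence read.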

Assay [11] can be described thus: qHTS of pediatric cancer cell lines to identify multiple opportunities for drug repurposing: Confirmatory screen for LAN-5 cells (AID 1347113). Note: nearly all actives have a fitted effect of over 65% in size. The procedure, abridged:
as §1

A short description of assay [12]: qHTS of pediatric cancer cell lines to identify multiple opportunities for drug repurposing: Confirmatory screen for DAOY cells (AID 1347114). Note: nearly all actives have a fitted effect of over 65% in size. The procedure, abridged: (§3)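 Viability measured as metabolically active cells via CellTiter-Glo luminescence following 48 hours of compound exposure, 11-point dilutions in confirmatory testing. 500-1,000 cells/well plated 5 hours before dosing; controls were DMSO and 2.3 µM bortezomib.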

Assay [13] is described as follows: qHTS of pediatric cancer cell lines to identify multiple opportunities for drug repurposing: Confirmatory screen for NB-EBc1 cells (AID 1347115).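 Note: cells exposed to compound for 48 h before the viability read; nearly all actives have a fitted effect of over 45% in size.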 Note: potency is the fitted concentration of half-maximal effect. Put shortly:
as §1

Assay [14] can be described thus: qHTS of pediatric cancer cell lines to identify multiple opportunities for drug repurposing: Confirmatory screen for SJ-GBM2 cells (AID 1347116). Note: nearly all actives have a fitted effect of over 60% in size. Put shortly: as §3
A short description of assay [15]: qHTS of pediatric cancer cell lines to identify multiple opportunities for drug repurposing: Confirmatory screen for BT-37 cells (AID 1347117). Note: nearly all actives have a fitted effect of over 55% in size. The procedure, abridged:
as §1

Assay [16] can be described thus: qHTS of pediatric cancer cell lines to identify multiple opportunities for drug repurposing: Confirmatory screen for MG 63 (6-TG R) cells (AID 1347119). Note: nearly all actives have a fitted effect of over 55% in size. Note: potency is the fitted concentration of half-maximal effect. The procedure, abridged:
as §1

A short description of assay [17]: qHTS of pediatric cancer cell lines to identify multiple opportunities for drug repurposing: Confirmatory screen for control Hh wild type fibroblast cells (AID 1347121). Note: nearly all actives have a fitted effect of over 70% in size. Put shortly:
as §1

Assay [18] is described as follows: qHTS of pediatric cancer cell lines to identify multiple opportunities for drug repurposing: Confirmatory screen for Rh41 cells (AID 1347123).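 Note: 48 h compound exposure; nearly all actives have a fitted effect of over 60% in size.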 The procedure, abridged: as §1
The nature of assay [19]: qHTS of pediatric cancer cell lines to identify multiple opportunities for drug repurposing: Primary screen for Rh41 cells (AID 1347108).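 Note: series mostly up to about 46 µM; luminescence drop marks cytotoxic hits; nearly all actives have a fitted effect of over 70% in size.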 The procedure, abridged:
as §2

The nature of assay [20]: qHTS of pediatric cancer cell lines to identify multiple opportunities for drug repurposing: Confirmatory screen for TC32 cells (AID 1347118). Note: potency is the fitted concentration of half-maximal effect. The procedure, abridged:
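Measured quantity: luminescence from CellTiter-Glo, reflecting metabolically active TC32 cells following 48 h of compound. Curves came straight from multi-point titrations, with 8 or 11 points in primary and 11 in confirmatory screening.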

Results filed as inconclusive are left out. Activity calls are given as the source filed them. Calls come from the whole dose curve; as a rule, active = well fitted curve in the direction sought with a large enough effect; inconclusive = small, poorly fitted or top-dose-only effect, or another doubt; inactive = no such curve, though single readings can be large; an effect the other way counts as inactive or inconclusive.

Turning to `C[C@]12CCC(=O)C=C1CC[C@H]1[C@@H]3CC[C@](O)(C(=O)CO)[C@@]3(C)C[C@H](O)[C@@]12F`, the Potency entry in assay [1], in [2], in assay [3], in [4], in assay [5] and in assay [6] was “inactive” in each case. For the same molecule, the Potency entry in assay [7], in assay [8], in assay [9], in assay [10], in [11] and in assay [12] was “inactive” each time. Besides, the Potency result in assay [13], in [14], in assay [15], in assay [16], in assay [17] and in assay [18] was “inactive” each time.
Regarding `Cc1cc2c(cc1CC(=O)c1sccc1S(=O)(=O)Nc1onc(C)c1Cl)OCO2`, the Potency result in assay [1], in assay [2], in assay [3], in assay [4], in [5] and in assay [6] was “inactive” in each case. Also, the Potency entry in assay [7], in assay [8] and in assay [19] was “inactive” each time.
Turning to `CC(=O)CC(c1ccc([N+](=O)[O-])cc1)c1c(O)c2ccccc2oc1=O` (stereo not given), the Potency entry in assay [1], in [2], in assay [3], in [4], in assay [5] and in assay [6] was “inactive” each time. Also, the Potency result in assay [7], in assay [8] and in [19] was “inactive” in each case.
Consider `CC(=O)Oc1ccc(C(=C2CCCCC2)c2ccc(OC(C)=O)cc2)cc1`, for which the Potency result in [1], in [2], in [3], in assay [4], in [5] and in assay [6] was “inactive” throughout. The Potency entry in [7], in assay [8] and in assay [19] was “inactive” in each case.
As to `Cc1cc(=O)n(-c2ccccc2)n1C`, the Potency entry in assay [1], in assay [2], in assay [3], in [4], in assay [5] and in [6] was “inactive” each time. Moreover, the Potency entry in [7], in [8] and in [19] was “inactive” in each case.
Regarding `CN(C)/N=N/c1nc[nH]c1C(N)=O`, the Potency result in assay [1], in assay [2], in assay [3], in assay [5], in assay [6] and in assay [7] was “inactive” in each case. Besides, the Potency entry in assay [8], in assay [10], in assay [12], in assay [15], in [17] and in assay [18] was “inactive” throughout. In addition, the Potency in assay [4] is 1.74 µM (active); in [13], 18.5 µM (active); in assay [20], 23.3 µM (active); in [16] it was 0.369 µM (active).
Take `C[C@]12C=CC(=O)C=C1[C@@H](F)C[C@@H]1[C@@H]2[C@@H](O)C[C@@]2(C)[C@H]1CC[C@]2(O)C(=O)CO`: the Potency entry in assay [1], in assay [2], in assay [3], in assay [4], in assay [5] and in assay [6] was “inactive” in each case. Also, the Potency entry in assay [7], in [8], in assay [19], in [9], in assay [10] and in [11] was “inactive” in each case. The Potency entry in assay [12], in assay [13], in assay [15], in [20], in [16] and in assay [17] was “inactive” in each case.
As to `OC[C@H]1O[C@H](O[C@]2(CCl)O[C@H](CCl)[C@@H](O)[C@@H]2O)[C@H](O)[C@@H](O)[C@H]1Cl`, the Potency result in assay [1], in [2], in assay [3], in assay [4], in [5] and in assay [6] was “inactive” each time. Further, the Potency entry in assay [7], in [8] and in assay [19] was “inactive” each time.
In the case of `CCC(=O)c1c(O)cc(O)cc1O`, the Potency result in [1], in assay [2], in assay [3], in [4], in assay [5] and in [6] was “inactive” in each case. Besides, the Potency entry in [7], in assay [8] and in [19] was “inactive” throughout.
Consider `CCCCS(=O)(=O)N[C@@H](Cc1ccc(OCCCCC2CCNCC2)cc1)C(=O)O`, for which the Potency entry in assay [1], in [2], in assay [3], in [4], in [5] and in assay [6] was “inactive” throughout. The Potency result in assay [7] and in assay [19] was “inactive” in each case.
In the case of `CCCCCC=CCC=CCCCCCCCC(=O)OCC`, the Potency entry in assay [1], in [2], in assay [3], in assay [4], in [5] and in assay [6] was “inactive” in each case. Also, the Potency entry in [7], in [8] and in assay [19] was “inactive” in each case.
Turning to `NC[C@H]1O[C@H](O[C@H]2[C@H](O)[C@@H](O[C@H]3O[C@H](CO)[C@@H](O)[C@H](N)[C@H]3O)[C@H](N)C[C@@H]2N)[C@H](N)[C@@H](O)[C@@H]1O`, the Potency result in assay [1], in assay [2], in [3], in assay [4], in assay [5] and in assay [6] was “inactive” each time. For the same molecule, the Potency result in assay [7], in [8] and in assay [19] was “inactive” in each case.
As to `C[C@H]1C[C@H]2[C@@H]3CCC4=CC(=O)C=C[C@]4(C)[C@@]3(Cl)[C@@H](O)C[C@]2(C)[C@@]1(O)C(=O)CO`, the Potency entry in assay [1], in assay [2], in assay [3], in assay [5], in assay [6] and in assay [7] was “inactive” each time. Also, the Potency entry in [8], in assay [19], in assay [9], in [11], in assay [12] and in assay [13] was “inactive” each time. In addition, the Potency result in assay [14], in assay [15], in assay [20], in [16] and in assay [17] was “inactive” each time. For the same molecule, the Potency in assay [4] is 24.6 µM (active); in assay [10], 18.5 µM (active).
In the case of `COc1c2occc2c(OC)c2c(=O)cc(C)oc12`, the Potency result in [1], in assay [2], in assay [3], in assay [4], in assay [5] and in [6] was “inactive” in each case. In addition, the Potency entry in [7], in [8] and in assay [19] was “inactive” throughout.
With `COc1cccc(OC)c1C(=O)N[C@@H]1C(=O)N2[C@@H]1SC(C)(C)[C@@H]2C(=O)O`, the Potency result in assay [1], in [2], in [3], in [4], in assay [5] and in [6] was “inactive” throughout. Also, the Potency result in assay [7], in assay [8] and in [19] was “inactive” each time.
In the case of `CN1CCC[C@@H]1c1cccnc1`, the Potency entry in assay [1], in [2], in assay [3], in [4], in assay [5] and in [6] was “inactive” throughout. For the same molecule, the Potency entry in [7], in [8] and in assay [19] was “inactive” each time.
For `CCOC(=O)OC(C)OC1=C(C(=O)Nc2ccccn2)N(C)S(=O)(=O)c2ccccc21` (stereo not given), the Potency result in assay [1], in [2], in [3], in assay [4], in [5] and in [6] was “inactive” throughout. Moreover, the Potency entry in [7], in [8] and in [19] was “inactive” each time.
`Cc1ccnc(NS(=O)(=O)c2ccc(N)cc2)n1`: the Potency result in [1], in assay [2], in assay [3], in assay [4], in assay [5] and in [6] was “inactive” in each case. In addition, the Potency result in [7], in assay [8] and in assay [19] was “inactive” each time.
As to `CCC(C(=O)OCCN(CC)CC)c1ccccc1` (stereo not given), the Potency entry in [1], in assay [2], in [3], in assay [4], in [5] and in assay [6] was “inactive” each time. For the same molecule, the Potency entry in assay [7], in [8], in [19], in [9], in assay [11] and in assay [12] was “inactive” in each case. Also, the Potency result in assay [13], in assay [14], in assay [15], in assay [16], in assay [17] and in assay [18] was “inactive” throughout. Moreover, in assay [20], the Potency is 10.4 µM (active).

(Values after PubChem BioAssay (NCATS).)
